These results are taken from PubChem BioAssay AID1822 (The Scripps Research Institute Molecular Screening Center, 2009).

In all, about 290,000 compounds went through this assay and about 3,500 (1.2%) were called active.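 The calls were made as follows: active = inhibition above the campaign mean inhibition over all tested compounds plus 3 SD (cut at about 28% in these data); inactive = the rest.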 The list comes from a sample in which actives are over-represented; it also holds similar structures and randomly drawn compounds.

This test relates to M18 aspartyl aminopeptidase (Plasmodium falciparum 3D7). Description: PfM18AAP inhibitors, malaria aminopeptidase, primary screen, biochemical, QFRET, recombinant enzyme (AID 1822).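 Also: 0% = plate median of test compound wells and 100% = 2 mM ZnCl2.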 The following applies: H-Glu-NHMec fluorogenic cleavage, at 7.35 µM, active compounds read high.
For `C=CCOc1cccc(CNCc2cccnc2)c1`, the inhibition (usually the drop in the measured response relative to a control, in per cent) is -17.3% (inactive). Then `NC(=O)C1CCN(C(=O)/C(=C/c2ccco2)NC(=O)c2ccccc2)CC1`, with 35.1% (active). With `O=C(O)c1cccc(NC(=S)N/N=C/c2c[nH]c3ccccc23)c1`, the inhibition is 38.5% (active). The figure for `O=S(=O)(c1ccc(-c2ccno2)s1)N1CCCCC1` is 11% (inactive); for `Cc1cnc(NC(=O)CSc2nnc(C)s2)s1` it is -8.35% (inactive); for `O=C1c2cccc3c([N+](=O)[O-])ccc(c23)C(=O)N1CC1CCCO1` (stereo not drawn) it is 4.32% (inactive).

On to `Oc1ccc(/C=N/Nc2nc(-c3ccccc3F)nc3ccccc23)c(O)c1`, for which the inhibition is 18% (inactive). Then `Nc1ccc2nc3c(=O)[nH]c(=S)[nH]c3nc2c1`, with 28.9% (active); and `Cc1ccc(C)c(NC(=S)NNC(=S)Nc2ccc(C(C)C)cc2)c1`, with 3.44% (inactive); and `COc1ccc(Cl)cc1NC(=O)CCS(=O)(=O)c1ccc(Br)cc1`, with -8.04% (inactive).

With `CCOc1cc(C(=O)O)ccc1OCCOc1ccccc1`, the inhibition is 9.32% (inactive). Then `O=[N+]([O-])c1cccc(S(=O)(=O)NCc2ccccn2)c1`, with -8.77% (inactive); and `CCc1c(C)sc(NC(=O)c2cccs2)c1C(N)=O`, with -38.8% (inactive). On to `Cc1ccc(C)c(NC(=O)CCC(=O)NNC(=O)c2cccs2)c1`, for which the inhibition was -0.77% (inactive). The figure for `COc1cccc(-n2c(N)cc(=O)nc2SCC(=O)Nc2cc(C)on2)c1` is -2.14% (inactive); for `COc1ccc(NC(=O)CN(C)C(=O)CNC(=O)C2CCCCC2)cc1` it is 5.81% (inactive). The figure for `O=C(Nc1ccnn1C1CCN(Cc2cccc(OCCO)c2)CC1)C1CCCC1` is -3.2% (inactive); for `CCOC(=O)C1CCN(c2c(Nc3cc(C)cc(C)c3)c(=O)c2=O)CC1` it is -6.21% (inactive). The figure for `NS(=O)(=O)c1ccc(CCNC(=O)c2nc(CS(=O)(=O)c3ccc(Cl)cc3)no2)cc1` is -4.83% (inactive). As for `Cc1cc(=O)[nH]c(S)c1C#N`, the inhibition was 31.9% (active). Turning to `O=C(Nc1nsc(-c2ccccc2)n1)c1ccncc1`, the inhibition is -9.47% (inactive). With `CCOC(=O)C(CC)/C(C)=N\NC(=O)c1cccc(C)c1` (stereo not drawn), the inhibition was -12.1% (inactive).

In the case of `CCCC(C(=O)NC1CCCC1)N(C(=O)Cn1nnc(-c2ccc(C)o2)n1)c1cccc(O)c1` (stereo not drawn), the inhibition was -0.55% (inactive).

As for `NC(=O)c1c(NC(=O)CSc2nc(N)cc(=O)[nH]2)sc2c1CCCC2`, the inhibition was 8.38% (inactive).

For `Cc1ccc2c(c1)c1ncnc(N3CCc4ccccc4C3)c1n2C`, the inhibition was -0.51% (inactive). The figure for `Cc1ccc(CCC(=O)Nc2ncc(Cc3cc(Cl)ccc3Cl)s2)o1` is -7.4% (inactive); for `COc1cc(NC(=S)N2CCCC(C)C2)c(OC)cc1Cl` (stereo not drawn) it is 33.9% (active). With `COc1ccc(CCNC(=O)CCNS(=O)(=O)c2cc(Br)cnc2N)cc1OC`, the inhibition was -9.76% (inactive). Turning to `Cc1ccc(NC(=O)c2c(NC(=O)CCC(=O)O)sc3c2CCCCC3)cc1`, the inhibition is 36.1% (active).

For the molecule `CCCN1Cc2cccc(C(=O)Nc3ccc(S(=O)(=O)N4CCCCCC4)cc3)c2C1=O`, the inhibition is 3.06% (inactive). With `CCN(CC)c1ccc2oc(=O)c(C)nc2c1`, the inhibition is 55.5% (active). The figure for `Cc1nn(-c2ccccc2)c(C)c1NC(=O)COc1ccc(Cl)cc1Cl` is -6.26% (inactive); for `CC(=O)Nc1ccc(NC(=O)[C@@H](NC(=O)c2cccc(C)c2)C(C)C)cc1` it is -0.5% (inactive).

Regarding `CCOc1cccc(/C=N/N2C(=O)CSC2=S)c1O`, the inhibition is 38.7% (active). With `CCCCN1C(=O)C(C)=C(C)C1OCCc1ccc(OC)c(OC)c1` (stereo not drawn), the inhibition was -8.94% (inactive). `CC1CC(C)CN(CCCNC(=O)c2csc3c2CCCCC3)C1` (stereo not drawn): the inhibition was -10.4% (inactive). The figure for `CC(=O)c1ccc(-c2ccc(Cn3c(C)nc4cc(N)c(C)nc43)cc2)cc1` is -5.95% (inactive); for `O=C(CSc1n[nH]c(-c2cccnc2)n1)Nc1ccnc2ccccc12` it is -2.9% (inactive); for `C/C(=N\NC(=O)c1ccoc1C)c1ccccc1O` it is 31.6% (active). The figure for `COc1ccc(-c2csc(Cc3nc(O)cs3)n2)cc1` is 8.2% (inactive); for `C=CCc1c(C)nc2cc(-c3ccccc3)[nH]n2c1=O` it is -0.1% (inactive).

As for `COc1cc(Br)cc(/C=N/c2ncn[nH]2)c1O`, the inhibition was 61.7% (active). `CCOc1ccc2nc(NC(=O)c3cc([N+](=O)[O-])ccc3N3CCOCC3)sc2c1`: the inhibition was -2.3% (inactive). Consider `Brc1cc(/C=N/n2cnnc2)oc1Br`, for which the inhibition was 13.5% (inactive). For the molecule `O=C(O)C1CCN(c2ccc([N+](=O)[O-])cc2[N+](=O)[O-])CC1`, the inhibition is -4.27% (inactive). The figure for `Cc1ncc(CC(=O)n2cc(C(=O)c3cc(Cl)ccc3O)cn2)s1` is 29.3% (active); for `Cc1ccc(OCC(=O)Nc2ccc(NC(=O)c3cccs3)cc2)c(C)c1` it is 2.4% (inactive). Then `O=C(c1cccs1)N(Cc1cc2ccccc2[nH]c1=O)CC1CCCO1` (stereo not drawn), with 2.59% (inactive). Regarding `COc1ccc(NC(=O)ON=C2c3ccccc3-c3ccccc32)cc1`, the inhibition is -2.03% (inactive).

Turning to `Cc1ccc(C)c(NC(=O)CCC(=O)N/N=C2/CC(=O)CC(C)(C)C2)c1`, the inhibition was -1.68% (inactive). Then `COC(=O)C1[C@H]2SC(C)(C)C(C(=O)OC)N2C(=O)N1Cc1nc2ccccc2s1` (stereo partly drawn), with 2.76% (inactive). For the molecule `Cc1occc1C(=O)N/N=C/c1ccc(-c2cccc([N+](=O)[O-])c2)o1`, the inhibition was 9.99% (inactive). With `O=C1C2C3C=CC(C4CC34)C2C(=O)N1/N=C/c1ccc(-c2ccccc2[N+](=O)[O-])o1` (stereo not drawn), the inhibition is -5.14% (inactive). In the case of `CCc1cccc(C)c1NC(=O)CSc1nnc(-c2ccco2)n1N`, the inhibition was 3.63% (inactive). For the molecule `Cn1cccc1C(=O)N1CCc2ccccc2C1`, the inhibition is -5% (inactive).

As to `O=C(Nn1cnc2ccccc2c1=O)c1ccc([N+](=O)[O-])cc1Cl`, the inhibition was -1.63% (inactive). In the case of `Cn1c(=O)[nH]c(=O)c2c1[nH]c(=S)n2Cc1ccccc1`, the inhibition is 51.6% (active). Regarding `CCN(CC)CCCNC(=O)c1cc2c(=O)[nH]c3ccc(C)cc3c2s1`, the inhibition was 0.43% (inactive). As for `CCOc1ccc(C(=O)Nc2cccc(SC)c2)cc1`, the inhibition was -1.4% (inactive). Then `CN(Cc1ccccc1)CC(O)COc1ccc(CNCc2cc3ccccc3s2)cc1` (stereo not drawn), with -3.49% (inactive); and `CN1CCN(S(=O)(=O)c2ccc(NC(=S)NC(=O)C3CC3)cc2)CC1`, with 3.06% (inactive). Then `Cc1cc(NC(=O)CSc2nnc(-c3ccc(Cl)s3)o2)no1`, with 21.4% (inactive); and `CCn1ccnc1CNC(=O)CC1C(=O)NCCN1Cc1ccc(F)cc1Cl` (stereo not drawn), with 33.7% (active).
